Measured values: PubChem BioAssay AID1851 (National Center for Advancing Translational Sciences (NCATS), 2009)
The campaign covered roughly 16,000 compounds. About 2,600 (16%) were called active. Inconclusive results (about 20%) are left out. Calls come from the whole dose curve; as a rule, active = well fitted curve in the direction sought with a large enough effect; inconclusive = small, poorly fitted or top-dose-only effect, or effect the other way; inactive = no such curve, though single readings can be large or run the other way. The list is a sample of the results.

target: Cytochrome P450 2D6 (Homo sapiens) (UniProt P10635); experiment: Cytochrome panel assay with activity outcomes; details: recombinant CYP, pro-luciferin dealkylation, luminescence, p450-cyp2d6; series mostly up to 57.1 µM
% is set by controls: 0 for no effect and ±100 for the full control effect.

Chain of Cytochrome P450 2D6 (Homo sapiens) (P10635 whole entry, looked up): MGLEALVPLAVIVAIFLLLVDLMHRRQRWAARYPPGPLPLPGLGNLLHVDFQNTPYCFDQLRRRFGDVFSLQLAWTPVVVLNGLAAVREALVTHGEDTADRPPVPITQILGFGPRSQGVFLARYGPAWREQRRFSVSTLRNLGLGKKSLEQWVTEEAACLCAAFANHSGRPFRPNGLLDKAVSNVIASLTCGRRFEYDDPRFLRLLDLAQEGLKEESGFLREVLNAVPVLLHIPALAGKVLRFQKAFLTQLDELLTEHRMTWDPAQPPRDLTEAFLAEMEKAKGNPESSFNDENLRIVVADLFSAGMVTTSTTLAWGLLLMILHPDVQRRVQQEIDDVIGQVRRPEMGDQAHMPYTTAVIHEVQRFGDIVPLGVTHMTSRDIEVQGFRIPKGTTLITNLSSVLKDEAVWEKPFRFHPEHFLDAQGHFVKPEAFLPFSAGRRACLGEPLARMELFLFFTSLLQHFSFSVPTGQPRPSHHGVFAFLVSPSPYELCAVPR

AC50, active:
COc1cc(CNC(C)(C)CO)ccc1OCC(=O)Nc1ccc(Br)cc1 5.01 µM
Cc1cccc(CNc2ncncc2-c2cccc(NS(C)(=O)=O)c2)c1 20 µM
Nc1ccc(N(c2ccccc2)c2ccc(N)cc2)cc1 14.1 µM
Cc1ccc(OCC(O)Cn2c3ccccc3c3ccccc32)cc1 (stereo unspecified) 6.31 µM
COc1ccc2[nH]cc(CCNc3ccnc(-c4ccoc4)n3)c2c1 12.6 µM
Cc1ccc(C2NC(c3ccc(C)cc3)C(C)C(=NO)C2C)cc1 (stereo unspecified) 0.562 µM
COc1cccc(Nc2nc(-c3ccc(O)cc3)cs2)c1 8.91 µM
O=S(Cc1ccccc1)CC(O)(c1ccccc1)c1ccccc1 (stereo unspecified) 2.24 µM
c1ccc(-c2cccc(N3CC[C@@]4(CCCNC4)C3)c2)cc1 10 µM
Cc1ccc(C)c(NC(=O)C2CC3c4ccccc4C2c2ccccc23)c1 (stereo unspecified) 0.2 µM
Cc1ccc(Nc2nc(-c3c(C)nc4ncccn34)cs2)cc1 12.6 µM
C[C@@H](C(=O)Nc1ccc2ccccc2c1)[C@@H]1C[C@@]1(C)[C@@H](NC(=O)c1ccncc1Cl)c1ccccc1 12.6 µM
Cc1cccc(NC(=S)N(CCc2nc3cc(C)c(C)cc3[nH]2)Cc2cccnc2)c1 3.16 µM
COc1cccc(-c2cncnc2-n2ccnc2)c1 12.6 µM
CN(C)Cc1ccccc1-c1cc(N(C)Cc2ccco2)ncn1 7.94 µM
COC(=O)c1c(NC(C)=O)sc(Cc2ccccc2)c1C 25.1 µM
O=C(Nc1cccc(-c2nc3ccccc3s2)c1)c1ccc2c(c1)OCO2 0.1 µM
O=C(COc1ccc2ccccc2c1)Nc1ccc(Cc2ccncc2)cc1 0.355 µM
FC(F)(F)c1ccccc1-c1ccc2ncnc(NCc3cccnc3)c2c1 1.58 µM

AC50, inactive:
O=C(Nc1cccn(Cc2c(Cl)cccc2Cl)c1=O)c1ccc(Cl)cc1Cl
COc1ccc(NC(=S)Nc2ncccc2C)c(OC)c1
Cc1noc(C)c1C(=O)N1CCC2(CCN(C(=O)NC(C)C)CC2)CC1
Fc1ccc(CSc2nnc(-c3cc4c(s3)-c3ccccc3CC4)o2)cc1
Cn1c(=O)c2c(nc(N3CCN(c4ccccn4)CC3)n2Cc2ccc(Cl)cc2Cl)n(C)c1=O
CN1CCCC2(CCN(C(=O)c3cnccn3)CC2)C1
COCCn1c(=O)c(C)nc2cnc(Oc3cccc(Cl)c3)nc21
CO[C@]1(NC(=O)CSCC#N)C(=O)N2C(C(=O)O)=C(CSc3nnnn3C)CS[C@H]21
CCOC(=O)CCc1c(C)nc2ncnn2c1C
O=c1c2ccc(Cl)cc2nc(-c2cccc(C(F)(F)F)c2)n1O
Cc1ccc(-n2c(N)c(C(=O)NCc3ccco3)sc2=S)cc1
COc1cccc(/C=N/Nc2nc(N3CCCC3)nc(N3CCCC3)n2)c1O
Nc1ccc(N2CCN(C(=O)c3ccco3)CC2)cc1
COc1ccc(-c2nc3cnc(N(C)C)nc3n(Cc3cccs3)c2=O)cc1
N#Cc1c(-c2ccccc2)cc(-c2ccccc2)nc1SCc1nnc(-c2ccccc2)o1
COc1ccc(Cc2nnc(NC(=O)c3cccc([N+](=O)[O-])c3C)s2)cc1
COc1ccc(N2C(=O)CCC(C(=O)Nc3ccccn3)C2c2ccc(OC)c(OC)c2)cc1 (stereo unspecified)
Cc1cccc(-n2nnc3cnn(C)c3c2=O)c1
COc1cccc(-c2cc(C(F)(F)F)nc(N3CCN(c4ccccc4)CC3)n2)c1
COC(=O)CSc1nnc(-c2ccccc2OC)n1-c1ccc(C)cc1
COc1ccc(-n2c(=O)c(C)nc3cnc(Oc4ccccc4)nc32)cc1
Cc1ccc2nc(N3CCN(S(=O)(=O)c4ccc5c(c4)OCCO5)CC3)c(C#N)cc2c1
O=C(CSc1ccccc1)Nc1ccc(NC(=O)c2ccco2)cc1
Cc1cc2[nH]c(=O)c3ccccc3n2n1
COc1ccc(-n2c(=O)c(C)nc3cnc(Nc4cccc(OC)c4)nc32)cc1
COc1ccc(C2C(=O)N(C3CCCCCC3)CC(=O)N2Cc2ccccc2)cc1OC (stereo unspecified)
CN(C)S(=O)(=O)Oc1ccccc1C(=O)Nc1cccc(C(F)(F)F)c1
CSc1nc(Sc2cccc(Cl)c2)c2ccccc2n1
c1cncc(-c2ccc3ncnc(NC4CCNCC4)c3c2)c1
Cc1ccc(/S(C)=N/S(=O)(=O)c2ccc(C)cc2)cc1 (stereo unspecified)
COc1ccc(Sc2ccc(NC(=O)c3ccccc3Cl)cc2C#N)cc1
Cc1nc2nc[nH]n2c(=O)c1NC(=O)CC12CC3CC(CC(C3)C1)C2
O=C(NC1(C(F)(F)F)C(=O)Nc2c1c(=O)[nH]c(=O)n2-c1ccc(F)cc1)c1cccnc1 (stereo unspecified)
N#Cc1cccc(-c2nc(Nc3ccncc3)c3ccccc3n2)c1
CN(C)c1ncc2nc(-c3cccs3)c(=O)n(-c3ccccc3)c2n1
Cc1ccc(/C=C/c2nnc(-c3ccc(C)cc3)o2)cc1
N=C(N)N1CCc2ccccc2C1
COCCNC(=O)C(c1ccc(C)o1)N(CC1CCCO1)C(=O)Cn1nnc2ccccc21 (stereo unspecified)
CCCCC(=O)NNC(=S)NC(=O)c1cccc([N+](=O)[O-])c1
Oc1ccc2oc3c(c2c1)CCCC3
FC(F)(F)c1ccccc1-c1nc(NC2CCNCC2)c2ccccc2n1
CCOC(=O)c1nnc(-c2ccccc2)nc1NCc1ccccc1
Cc1nn(C(=O)c2ccco2)c(C)c1Sc1ccccc1
COc1cc2ccc(=O)oc2cc1O
CCN(CC)S(=O)(=O)c1cccc(C(=O)N[C@H](C(=O)OCC(=O)NC(=O)NC)C(C)C)c1
COc1cc(C)nc(N2CCCC(C(=O)Nc3cc(Cl)ccc3OC)C2)n1 (stereo unspecified)
Cc1cccc(OC2(c3ccccc3)OC(=O)c3ccccc32)c1C (stereo unspecified)
Cc1ccccc1NC(=O)c1cccc2nc3ccccc3nc12
CCN(CC)S(=O)(=O)N1CCC(C(=O)NCc2ccc(C)cc2)CC1
CCS(=O)(=O)N1CCC(C(=O)NCC2CCCO2)CC1 (stereo unspecified)
O=C1C=C(NCCN2CCOCC2)CC(c2ccccc2)C1 (stereo unspecified)
CC1CN(C(=O)COc2ncnc3ccccc23)CC(C)O1 (stereo unspecified)
O=[N+]([O-])c1ccc(/C=N/n2c(COc3ccccc3)n[nH]c2=S)cc1
CS(=O)(=O)Nc1cccc(-c2ccc3ncnc(N4CCOCC4)c3c2)c1
Cc1cccc(C(=O)NC(=S)N2CCN(C)CC2)c1
COc1cc(/C=C(\C#N)C(=O)c2ccc(O)c(O)c2)cc(I)c1O
CC(C)NNC(=O)c1ccncc1
C[N+](C)(C)CCOC(N)=O
Cc1c(C)c2c(c(C)c1O)CC[C@@](C)(CCC[C@@H](C)CCC[C@@H](C)CCCC(C)C)O2
COC(=O)c1ccccc1NC(=O)C1CCN(C(=O)c2ccc(OC)cc2)CC1
O=C(NCC1CCCO1)C1CCC(=O)N1CCc1ccccc1 (stereo unspecified)
COc1ccc(-c2nc3cnc(OC)nc3n(C)c2=O)cc1
Cc1cc(S(=O)(=O)NCCN(C)C)c(C)s1
Cc1cc(=O)[nH]c(-n2[nH]c(C)cc2=O)n1
Cc1ccc(NC(=O)C(=O)NCc2ccc(/C=C(/C#N)C(=O)NCc3cccnc3)o2)cc1
CC(=O)Nc1cc(S(=O)(=O)Nc2ccccc2)c(C)cc1C
COCCNC(=O)Cn1cnc2ccc(S(=O)(=O)N3CCC(C)CC3)cc2c1=O
C#CCSc1nncn1C(=O)/C=C/c1ccccc1
Cc1nnc(-c2cnn(-c3ccccc3)c2N)n1Cc1ccc(F)cc1
O=C(/C=C/c1cc2c(cc1Br)OCO2)NCc1ccc(Cl)cc1
CCOC(=O)c1c(C)n(C)c2ccc(OC)c(NS(=O)(=O)c3ccc(Cl)s3)c12
CCOC(=O)C1=C(C)NC(C)=C(C(=O)OCC)C1c1sccc1C

activity, negative = inhibition, inactive:
NCCNS(=O)(=O)c1ccc(N)cc1 1.63% [at 11.4 µM]
Nc1ccccc1N=Nc1c(S(=O)(=O)O)cc2cc(S(=O)(=O)O)cc(O)c2c1O -13.1% [at 11.4 µM]
CC(C)CO/N=C1/C[C@@H](O)[C@@H](O)[C@@H]2[C@@H]3C(=O)N(C[C@@H]4CCCO4)C(=O)[C@H]3CC[C@@H]12 17.5% [at 11.4 µM]
CCN1C(=O)[C@H]2[C@H]3[C@H](O)[C@H](O)C/C(=N/O[C@@H](C)c4cn([C@H]5COC[C@H]5O)nn4)[C@@H]3CC[C@@H]2C1=O -1.04% [at 11.4 µM]
CCOC(=O)N/N=C1/C[C@@H](O)[C@@H](O)[C@@H]2[C@@H]3C(=O)N(Cc4ccc5c(c4)OCO5)C(=O)[C@H]3CC[C@@H]12 6.47% [at 11.4 µM]
S=C(CSc1ccccc1)Nc1cccc2ccccc12 -5.75% [at 11.4 µM]
O=C(O)[C@H](/C=C\c1ccccc1)c1ccccc1 -18.1% [at 11.4 µM]
C/C(CCN1CCCCc2nc(C)c(C)cc21)=N\OC[C@@H](C)[C@H](OCc1ccccc1)C(C)C -1.58% [at 11.4 µM]
CN[C@@H]1NC(=O)c2ccccc2N1Cc1ccc(F)cc1 10.6% [at 11.4 µM]
O=[N+]([O-])c1ccc2ncccc2c1CCc1c([N+](=O)[O-])ccc2ncccc12 -19.7% [at 11.4 µM]
